Laboratory results taken from PubChem BioAssay (NCI).
Where “and” joins values, the source holds several entries; their conditions need not be identical. Identical values can stand only once. This is part of a sample that, as a whole, favours compounds with a hit. Of some 83,000 tested, about 20% had one in any assay.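 Growth was measured after 48 h exposure to one concentration of compound in 96-well plates. Values under 10 count as active.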 Calls of active or inactive are those of the source.

Each compound was assayed on HOP-62 NSCLC (assay: NCI-60 one-dose screen, 48 h (100 = growth as untreated, 0 = no growth, -100 = all killed)). Conditions: 10 µM unless noted.
With `CCCCNC(=O)c1ccccc1C` the growth was 91.1% (inactive).
In the case of `CC1(C)CC(=O)NC1=O`, the growth is reported as 101% (inactive).
For `COc1ccc(C(=O)C(O)c2ccc(OC)cc2)cc1` (centres undefined), the growth was 109% (inactive) and 108% (inactive).
In the case of `COc1ccc2nccc(Cl)c2c1`, the growth is reported as 98.4% (inactive).
`O=C(c1ccccc1)C1(Br)CCCCC1` was tested, and the growth was 96% (inactive).
With `CN(C=O)c1ccccc1` the growth was 92.3% (inactive).
`CCOCCC(=O)O` was tested, and the growth was 115% (inactive).
For `Cc1cc2ccccc2c2cc3ccccc3cc12`, the growth was 85.6% (inactive).
In the case of `CS(=O)(=O)OCC1NC(=O)C(COS(C)(=O)=O)NC1=O` (centres undefined), the growth is reported as 106% (inactive) and 118% (inactive).
With `Clc1ccc(/C=C/c2ccc3ccccc3n2)cc1` the growth was 45.2% (inactive) and 95.4% (inactive) and 93.5% (inactive).
With `CCOC(=O)C1=CC(=O)CC(C)(C)O1` the growth was 109% (inactive) and 107% (inactive).
In the case of `CC(=O)Oc1cc(C)c(OC(C)=O)c(C)c1C`, the growth is reported as 102% (inactive).
For `COc1ccc(/C=N/Nc2nc3ccccc3s2)cc1`, the growth was 91.9% (inactive).
With `CC1CCC(=O)N1c1ccc(N)cc1` (centres undefined) the growth was 86.3% (inactive).
In the case of `Cc1ccc(N)cc1S(=O)(=O)O`, the growth is reported as 104% (inactive) and 112% (inactive).
In the case of `CCOC(C)=N`, the growth is reported as 101% (inactive).
`O=C(c1ccc(Cl)cc1)C1C(c2ccccc2)C1[N+](=O)[O-]` (centres undefined) was tested, and the growth was 98% (inactive).
For `CC(CN(C)C)CN1c2ccccc2Sc2ccccc21` (centres undefined), the growth was 92.2% (inactive) and 78.2% (inactive) and 80.8% (inactive).
For `CCCC(=O)OCC(COC(=O)CCC)OC(=O)CCC`, the growth was 98.6% (inactive).
With `COc1ccccc1OCC(O)CO` (centres undefined) the growth was 96.8% (inactive) and 121% (inactive).
`CC1(C)OC(=O)C(=Cc2ccc(C#N)cc2)C(=O)O1` was tested, and the growth was 90.6% (inactive) and 114% (inactive).
For `CCC(=O)Oc1ccc(OCc2ccccc2)cc1`, the growth was 107% (inactive) and 94.8% (inactive).
With `O=C(c1ccncc1)c1c(Cc2ccccc2)ccc2ccccc12` the growth was 95.1% (inactive).
In the case of `CCCC(=O)Oc1ccc2ccccc2c1`, the growth is reported as 89.9% (inactive).
For `CCOC(=O)C1=C(C)NC(C)=C(C(=O)OCC)C1`, the growth was 117% (inactive) and 91.3% (inactive).
`C/C(CC(C)C)=N/NC(N)=S` was tested, and the growth was 99.4% (inactive).
In the case of `OCc1cccc(F)c1`, the growth is reported as 100% (inactive).
For `Cc1cc(=NO)cc(C)n1O`, the growth was 100% (inactive).
`OCc1ccccc1F` was tested, and the growth was 97.3% (inactive).
In the case of `COc1cc(Cl)ccc1C`, the growth is reported as 99.5% (inactive).
In the case of `COC(=O)c1nc(=S)[nH]c(C(=O)OC)c1C(=O)c1ccc(OC)cc1`, the growth is reported as 123% (inactive).
`CCN(CC)C(=S)SCCO` was tested, and the growth was 104% (inactive).
In the case of `OCCSc1ccc(Cl)cc1`, the growth is reported as 108% (inactive) and 76.1% (inactive).
In the case of `Nc1nc(-c2ccccn2)cc(-c2cc(-c3ccccn3)nc(N)n2)n1`, the growth is reported as 119% (inactive).
In the case of `COc1cc(C2c3cc4c(cc3C(OC(=O)C[n+]3ccccc3)C3COC(=O)C23)OCO4)cc(OC)c1OC` (centres undefined), the growth is reported as 19.3% (inactive).
In the case of `CSc1nc(N)c(N)c(N)n1`, the growth is reported as 92.6% (inactive).
`C/C=C(/C(=O)NC(N)=O)C(C)C` was tested, and the growth was 111% (inactive).
For `CC(O)CCNC(c1ccccc1)C(O)c1ccccc1` (centres undefined), the growth was 104% (inactive).
For `Cc1c(Cl)c(C)c(Cc2c(C)c(Cl)c(C)c(Cl)c2O)c(O)c1Cl`, the growth was 15.8% (inactive).
